# Assay results reported in ChEMBL document CHEMBL3988442, “University of Dundee, Small-Polar-MMV Screening Library” (2021).
# Target: Chromo domain-containing protein 1 (Saccharomyces cerevisiae (strain ATCC 204508 / S288c) (Baker's yeast)) (UniProt P32657)
# Test: ScCHD-1 Enzyme Inhibition Assay
# Format: functional
# Set-up: scale not given: in the data most compounds retested in dose-response had high values
# Details: 30 µM
# Chromo domain-containing protein 1 (Saccharomyces cerevisiae (strain ATCC 204508 / S288c) (Baker's yeast)), sequence (P32657 whole entry, the tested form may be a part): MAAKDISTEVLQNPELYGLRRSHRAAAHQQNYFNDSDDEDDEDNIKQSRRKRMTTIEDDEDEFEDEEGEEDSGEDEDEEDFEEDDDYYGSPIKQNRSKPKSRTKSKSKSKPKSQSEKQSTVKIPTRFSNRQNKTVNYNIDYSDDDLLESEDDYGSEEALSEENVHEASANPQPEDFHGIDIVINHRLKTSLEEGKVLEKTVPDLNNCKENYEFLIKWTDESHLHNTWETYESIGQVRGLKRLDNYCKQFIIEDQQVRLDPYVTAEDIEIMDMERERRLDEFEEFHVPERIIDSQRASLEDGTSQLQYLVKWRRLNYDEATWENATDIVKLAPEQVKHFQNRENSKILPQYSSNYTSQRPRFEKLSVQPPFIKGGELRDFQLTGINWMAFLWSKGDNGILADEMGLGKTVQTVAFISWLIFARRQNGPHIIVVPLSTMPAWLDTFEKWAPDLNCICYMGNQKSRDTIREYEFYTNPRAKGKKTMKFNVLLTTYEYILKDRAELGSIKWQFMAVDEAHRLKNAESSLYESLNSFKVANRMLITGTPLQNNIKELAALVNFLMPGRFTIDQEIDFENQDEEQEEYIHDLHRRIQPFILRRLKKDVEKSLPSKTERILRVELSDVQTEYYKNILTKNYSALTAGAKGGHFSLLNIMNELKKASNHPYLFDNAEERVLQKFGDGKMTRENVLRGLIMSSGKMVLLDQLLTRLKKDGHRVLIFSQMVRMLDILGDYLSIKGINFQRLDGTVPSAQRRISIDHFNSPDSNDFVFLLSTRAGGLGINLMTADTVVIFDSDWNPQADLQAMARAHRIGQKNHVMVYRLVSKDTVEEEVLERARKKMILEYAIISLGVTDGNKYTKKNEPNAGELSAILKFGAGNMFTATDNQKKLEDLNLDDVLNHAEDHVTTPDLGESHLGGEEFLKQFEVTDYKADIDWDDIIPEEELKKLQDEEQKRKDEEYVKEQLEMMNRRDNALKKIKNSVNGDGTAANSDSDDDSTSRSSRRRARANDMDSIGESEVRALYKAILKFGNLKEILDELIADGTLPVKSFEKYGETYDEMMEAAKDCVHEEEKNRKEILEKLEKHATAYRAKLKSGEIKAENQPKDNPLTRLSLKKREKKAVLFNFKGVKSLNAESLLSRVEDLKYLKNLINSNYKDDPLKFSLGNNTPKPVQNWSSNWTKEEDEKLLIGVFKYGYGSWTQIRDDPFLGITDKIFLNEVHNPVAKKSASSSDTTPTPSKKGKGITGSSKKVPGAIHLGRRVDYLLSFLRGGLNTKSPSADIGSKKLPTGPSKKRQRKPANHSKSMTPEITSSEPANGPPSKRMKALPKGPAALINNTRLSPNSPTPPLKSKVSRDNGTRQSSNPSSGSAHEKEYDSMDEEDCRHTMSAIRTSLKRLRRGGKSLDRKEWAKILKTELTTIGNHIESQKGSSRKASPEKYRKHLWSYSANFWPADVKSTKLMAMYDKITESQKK
row,SMILES,Percent Effect
1,CC(C)c1nc(C2CCCN2CC(=O)Nc2ccc(Cl)cn2)no1 (centres undefined),-14.8%
2,CCN(CC1CCOC1)C(=O)Nc1ccc(-n2cncn2)nc1 (centres undefined),-5.86%
3,O=C(NCc1nn(-c2ccccc2)c2c1CCC2)NC1CC1,-1.68%
4,CC1CN(CC2CCCCC2)CCN1c1ccc2nncn2n1 (centres undefined),95.7%
5,O=C1C(NCc2nnc3n2CCCC3)CCCN1c1cccc(F)c1 (centres undefined),-2.66%
6,O=C(Cc1cccnc1)N1CCC(OCc2ccccc2)CC1,101%
7,CCn1ccnc1CN1CCC(N(C)Cc2ncc(C)o2)C1 (centres undefined),-11.2%
8,NC(=O)c1cc(C2CCCN(CCCOc3ccccc3)C2)n[nH]1 (centres undefined),-4.36%
9,CC(NC(=O)N(C)CCCOc1ccc(F)cc1)c1nncn1C (centres undefined),-10.2%
10,CN(Cc1noc(C2CC2)n1)C1CCN(Cc2nnc(C3CC3)o2)C1 (centres undefined),-8.04%
11,CN(Cc1ccc(F)cc1)[C@@H]1CN(C(=O)c2cccs2)C[C@H]1O,-21.9%
12,CCn1ncc(Br)c1CN(C)S(=O)(=O)c1ccc(C)cc1,-22%
13,Cc1cccc(C(=O)N2CCCCC2c2ccc(CN(C)C)cc2)n1 (centres undefined),-6.07%
14,Cc1cccc(CN2CCc3nnc(CN4CCCC4=O)n3CC2)n1,-8.05%
15,CC(C)c1nccn1-c1cccc(C2CCCN(C3CCCC3)C2)n1 (centres undefined),-23.6%
16,Cc1ccc2cc(C(=O)NCCn3nc4ccccn4c3=O)[nH]c2c1,-7.76%
17,Cc1csc(Nc2nccnc2C2CCCN2C(=O)C(C)C)n1 (centres undefined),-21.8%
18,CC(C)(C)c1cn2nc(N3CCCC3Cn3cncn3)sc2n1 (centres undefined),-6.04%
19,CCNC(=O)c1ccc(CNCc2c(C)nn(C)c2N(C)C)cc1,-11.6%
20,CN(C)c1cc(C(=O)N2CCN(S(C)(=O)=O)CC2)ccn1,-0.991%

row,SMILES,Percent Effect
1,Cn1ccnc1CN1CCN(Cc2noc(-c3ccccc3)n2)CC1,-9.67%
2,COCC(C)N(C)C(=O)c1nc(S(C)(=O)=O)n2ccccc12 (centres undefined),-0.536%
3,CS(=O)(=O)NCC1CCCN(C(=O)COc2ccc(F)cc2)C1 (centres undefined),-6.15%
4,CCN(Cc1cccc2c1OCO2)C(=O)C(C)c1cccnc1 (centres undefined),-5.71%
5,Cc1nc(CN2CCC(N(C)Cc3noc(C4CC4)n3)C2)oc1C (centres undefined),-10.9%
6,COC(=O)CC(c1cnn(C)c1)c1oc(C)cc(=O)c1O (centres undefined),-1.21%
7,Cc1cnn(CC2CCCN2C(=O)c2ccc(OC(C)C)nc2)c1 (centres undefined),2.64%
8,CN1[C@H](CN2CCCC2)C[C@@H]2CN(C(=O)Cc3cccs3)CC[C@@H]21,-11.2%
9,CC(C)CN1CCC2(CCN(C(=O)c3ccc(F)cc3)CC2)C1=O,-8.66%
10,CC(=O)N1N=C(c2ccccc2)OC1C(=O)NCCC1=CCCCC1 (centres undefined),-32.1%
11,CCC1CN(C(=O)c2ccc(Cl)cc2O)CCN1C(C)C (centres undefined),-3.73%
12,Cn1cc(-c2nc(CN3CCc4c(ncn4C4CC4)C3)cs2)cn1,-7.98%
13,O=C(NCCn1nc2ccccn2c1=O)c1cccc2[nH]ncc12,-8.5%
14,COc1ncccc1CNC(=O)NCCNC(=O)c1ccco1,-6.18%
15,Cc1cnn(CCNCc2nnc(C3CC3)o2)c1,-8.53%
16,COc1ccc(S(N)(=O)=O)cc1C(=O)N(C)Cc1cc(C)on1,-7.04%
17,O=S(=O)(CCCN1CCCC1Cn1cncn1)c1ccccc1 (centres undefined),-10.1%
18,O=C(NCC(=O)N1CCc2ccccc2C1)c1ccoc1,-10.6%
19,CC(=O)N1[C@H](CN(C)C)C[C@@H]2CN(C(=O)c3cccc(F)c3)CC[C@@H]21,-5.63%
